PubChem BioAssay
Activity calls are given as the source filed them.

Tests used:
[1] = binders of probe aFSTL3 on microarray, primary screen, stem cell growth factor project, biochemical, small-molecule microarray, fluorescence 635/667 (AID 1064); conditions: higher = more signal;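 also: measures binding of the biotinylated anti-FSTL3 antibody to printed compounds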
[2] = binders from COS7 lysate, DM2A8 probe, primary screen, torsin A project, cell lysate, small-molecule microarray, fluorescence 635/667 (AID 1065); conditions: higher = more signal, COS7 lysate expressing mutant human TOR1A
[3] = binders of probe aFGF2 on microarray, primary screen, stem cell growth factor project, biochemical, small-molecule microarray, fluorescence 635/667 (AID 1067); conditions: higher = more signal;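 also: measures binding of biotinylated aFGF2 protein to printed compounds on slides; z-score merges feature fluorescence and signal-to-noise across triplicate slides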
[4] = binders of probe aFGF10 on microarray, primary screen, stem cell growth factor project, biochemical, small-molecule microarray, fluorescence 635/667 (AID 1071); conditions: higher = more signal;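 also: score merges 667 nm spot intensity and signal to noise from triplicate slides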
[5] = target: Neurogenic locus notch homolog protein 2 (Homo sapiens) (UniProt Q04721); assay: Notch2 binders on small-molecule microarrays, primary screen, biochemical, small-molecule microarray, 635 nm fluorescence, stem cell growth factors (AID 1073); conditions: Notch2 binding, higher = more signal
[6] = target: Pro-neuregulin-1, membrane-bound isoform (Homo sapiens) (UniProt Q02297); assay: NRG1 binders on small-molecule microarrays, primary screen, psychiatric disease protein project, biochemical, small-molecule microarray, fluorescence 635/667 (AID 1075); conditions: NRG1 binding, 635 nm fluorescence, higher = more signal;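 also: score combines 667 nm spot fluorescence with signal to noise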
[7] = test system: Neuregulin-1 EGF-like domain; assay: binders of neuregulin-1 EGF-like domain, primary screen, biochemical, small-molecule microarray, 635 nm fluorescence (AID 1081); conditions: small-molecule microarray binding, higher = more signal;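 also: binding of the protein to compounds printed on small-molecule microarray slides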
[8] = FRG1 promoter luciferase signal modulators, primary screen, FRG1 inhibition for FSHD, cell-based, C2C12 myotubes, firefly/Renilla luciferase, luminescence (AID 1084); conditions: higher = more signal, called active from +8 up or from −8 down
[9] = binders of probe aFST on microarray, primary screen, stem cell growth factor project, biochemical, small-molecule microarray, fluorescence 635/667 (AID 1086); conditions: higher = more signal;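 also: score merges 667 nm fluorescence with signal-to-noise of each printed compound spot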
[10] = binders of probe aHhip on microarray, primary screen, stem cell growth factor project, biochemical, small-molecule microarray, fluorescence 635/667 (AID 1087); conditions: higher = more signal;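 also: score merges spot fluorescence at 667nm with spot signal to noise ratio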
[11] = test system: PRMT1 (protein arginine N-methyltransferase 1); assay: PRMT1 binders on small-molecule microarrays, primary screen, biochemical, small-molecule microarray, 635 nm fluorescence (AID 1088); conditions: small-molecule microarray binding, higher = more signal;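 also: binding of Prmt1 protein to compounds spotted on small-molecule microarray slides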
[12] = yeast growth modulation, basal conditions, primary screen, YJM789 clinical isolate, OD600, 24 h (AID 1089);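 also: growth of clinical yeast isolate S. cerevisiae YJM 789 seeded 1000 cells per well; test concentration not given here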; conditions: S. cerevisiae YJM789 growth, higher = more signal, called active from +8 up or from −8 down
[13] = fission yeast growth modulation, primary screen, strain 972, OD600, 24 h, no modulator (AID 1090);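 also: basal condition with compound alone and no growth modifier present; test concentration not given here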; conditions: S. pombe 972 growth, higher = more signal, called active from +8 up or from −8 down
[14] = S. cerevisiae growth modulation with rapamycin, primary screen, strain BY4716, OD600, 96 h (AID 1091); conditions: higher = more signal, called active from +8 up or from −8 down; also: test concentration not given here
[15] = target: Torsin-1A-interacting protein 2 (Homo sapiens) (UniProt Q8NFQ8); assay: LULL1 binders on small-molecule microarray, primary screen, cell lysate, human LULL1 lysate, 635/667 nm fluorescence (AID 1092); conditions: hLULL1 lysate binding, 635 nm fluorescence, higher = more signal;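 also: probe is lysate of COS7 cells overexpressing human LULL1; score merges per-feature 667 nm fluorescence with signal-to-noise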
[16] = E. coli growth modulation, two-sided OD650, primary screen, E. coli filamentation project, strain DRC41, 24 h (AID 1093); conditions: OD650, 24 h, higher = more signal, called active from +8 up or from −8 down;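 also: MC1000 strain lacking acrAB efflux and sulA so SOS filamentation is blocked; test concentration not given here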
[17] = small-molecule microarray binders of probe aLefty2, primary screen, biochemical, biotinylated probe, 635/667 nm fluorescence (AID 1094); conditions: higher = more signal;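 also: score merges spot fluorescence near 667 nm with spot signal-to-noise ratio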
[18] = test system: Noggin (protein binding on small-molecule microarray); assay: Noggin binders on small-molecule microarray, primary screen, biochemical, 635/667 nm fluorescence (AID 1095); conditions: 635 nm fluorescence, higher = more signal;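 also: score merges 667 nm feature fluorescence with signal to noise over triplicate slides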
[19] = target: Neurogenic locus notch homolog protein 3 (Homo sapiens) (UniProt Q9UM47); assay: NOTCH3 binders on small-molecule microarray, primary screen, biochemical, 635/667 nm fluorescence (AID 1096); conditions: NOTCH3 binding, 635 nm fluorescence, higher = more signal
[20] = small-molecule microarray binders of probe aEGFR, primary screen, biochemical, biotinylated probe, 635/667 nm fluorescence (AID 1097); conditions: higher = more signal;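 also: probe is a biotinylated anti-EGFR antibody binding compounds printed on slides; score combines fluorescence near 667 nm and signal to noise of each spot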

Chain of Neurogenic locus notch homolog protein 2 (Homo sapiens) (Q04721 whole entry, looked up, canonical isoform): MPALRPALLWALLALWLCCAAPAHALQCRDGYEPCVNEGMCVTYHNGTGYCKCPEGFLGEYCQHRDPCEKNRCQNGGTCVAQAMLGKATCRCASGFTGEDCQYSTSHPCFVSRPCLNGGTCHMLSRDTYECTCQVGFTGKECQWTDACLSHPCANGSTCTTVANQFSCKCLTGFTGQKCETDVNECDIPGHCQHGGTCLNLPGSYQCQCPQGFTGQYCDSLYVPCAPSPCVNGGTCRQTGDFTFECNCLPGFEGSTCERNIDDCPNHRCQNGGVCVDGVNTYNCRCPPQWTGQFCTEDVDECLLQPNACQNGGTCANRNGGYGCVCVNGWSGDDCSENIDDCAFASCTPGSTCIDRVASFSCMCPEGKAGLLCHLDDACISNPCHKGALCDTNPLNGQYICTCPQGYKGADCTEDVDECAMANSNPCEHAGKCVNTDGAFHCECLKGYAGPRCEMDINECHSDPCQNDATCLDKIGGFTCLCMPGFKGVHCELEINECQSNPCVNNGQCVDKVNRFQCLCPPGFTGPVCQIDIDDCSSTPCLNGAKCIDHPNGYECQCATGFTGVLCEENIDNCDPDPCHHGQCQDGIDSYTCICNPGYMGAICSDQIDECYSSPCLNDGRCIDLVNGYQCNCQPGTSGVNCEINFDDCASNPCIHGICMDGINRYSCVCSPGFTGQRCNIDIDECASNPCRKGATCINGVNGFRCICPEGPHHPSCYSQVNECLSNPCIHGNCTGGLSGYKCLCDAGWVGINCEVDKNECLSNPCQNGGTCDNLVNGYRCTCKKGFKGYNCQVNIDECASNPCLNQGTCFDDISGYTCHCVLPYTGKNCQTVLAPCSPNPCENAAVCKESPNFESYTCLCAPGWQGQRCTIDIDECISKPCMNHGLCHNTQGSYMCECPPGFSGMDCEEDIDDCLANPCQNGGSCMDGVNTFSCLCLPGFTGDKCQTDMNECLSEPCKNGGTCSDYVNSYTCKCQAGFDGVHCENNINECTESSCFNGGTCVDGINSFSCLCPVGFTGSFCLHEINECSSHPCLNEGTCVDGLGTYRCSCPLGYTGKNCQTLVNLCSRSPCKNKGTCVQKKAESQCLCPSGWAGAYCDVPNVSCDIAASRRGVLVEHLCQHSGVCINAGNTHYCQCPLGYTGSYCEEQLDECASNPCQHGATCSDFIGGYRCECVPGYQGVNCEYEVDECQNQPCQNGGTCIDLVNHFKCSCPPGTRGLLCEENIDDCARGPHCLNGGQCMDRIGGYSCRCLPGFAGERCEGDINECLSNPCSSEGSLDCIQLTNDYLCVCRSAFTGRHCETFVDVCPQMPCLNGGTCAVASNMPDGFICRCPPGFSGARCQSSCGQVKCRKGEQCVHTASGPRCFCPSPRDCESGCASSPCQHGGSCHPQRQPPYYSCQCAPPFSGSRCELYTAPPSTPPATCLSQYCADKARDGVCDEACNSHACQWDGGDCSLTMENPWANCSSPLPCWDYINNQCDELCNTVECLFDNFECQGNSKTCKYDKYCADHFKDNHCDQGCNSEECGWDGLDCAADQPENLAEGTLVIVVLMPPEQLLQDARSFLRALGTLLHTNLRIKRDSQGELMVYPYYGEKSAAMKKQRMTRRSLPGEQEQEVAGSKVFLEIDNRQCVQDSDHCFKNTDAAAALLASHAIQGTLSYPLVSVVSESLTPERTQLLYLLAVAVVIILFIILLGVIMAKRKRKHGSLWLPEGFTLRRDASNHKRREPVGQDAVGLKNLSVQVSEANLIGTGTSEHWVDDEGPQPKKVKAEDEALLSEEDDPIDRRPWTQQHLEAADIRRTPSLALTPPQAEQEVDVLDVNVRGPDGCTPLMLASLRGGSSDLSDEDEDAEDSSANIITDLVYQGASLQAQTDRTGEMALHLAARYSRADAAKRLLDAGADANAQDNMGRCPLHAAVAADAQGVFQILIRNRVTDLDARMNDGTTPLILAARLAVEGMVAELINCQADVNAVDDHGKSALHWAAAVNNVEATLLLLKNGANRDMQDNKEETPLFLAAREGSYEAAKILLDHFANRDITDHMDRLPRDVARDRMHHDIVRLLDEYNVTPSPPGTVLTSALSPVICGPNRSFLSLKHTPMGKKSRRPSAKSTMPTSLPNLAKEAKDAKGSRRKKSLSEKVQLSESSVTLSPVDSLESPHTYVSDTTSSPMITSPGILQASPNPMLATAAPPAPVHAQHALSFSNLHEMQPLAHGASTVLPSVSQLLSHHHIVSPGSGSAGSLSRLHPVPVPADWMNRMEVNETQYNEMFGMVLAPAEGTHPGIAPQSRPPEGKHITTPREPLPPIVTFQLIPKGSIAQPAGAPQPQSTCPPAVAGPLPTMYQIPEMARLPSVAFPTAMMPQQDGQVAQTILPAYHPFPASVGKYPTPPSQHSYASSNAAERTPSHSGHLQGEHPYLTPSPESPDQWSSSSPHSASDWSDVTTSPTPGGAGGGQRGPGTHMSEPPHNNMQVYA
Chain of Torsin-1A-interacting protein 2 (Homo sapiens) (Q8NFQ8 whole entry, looked up): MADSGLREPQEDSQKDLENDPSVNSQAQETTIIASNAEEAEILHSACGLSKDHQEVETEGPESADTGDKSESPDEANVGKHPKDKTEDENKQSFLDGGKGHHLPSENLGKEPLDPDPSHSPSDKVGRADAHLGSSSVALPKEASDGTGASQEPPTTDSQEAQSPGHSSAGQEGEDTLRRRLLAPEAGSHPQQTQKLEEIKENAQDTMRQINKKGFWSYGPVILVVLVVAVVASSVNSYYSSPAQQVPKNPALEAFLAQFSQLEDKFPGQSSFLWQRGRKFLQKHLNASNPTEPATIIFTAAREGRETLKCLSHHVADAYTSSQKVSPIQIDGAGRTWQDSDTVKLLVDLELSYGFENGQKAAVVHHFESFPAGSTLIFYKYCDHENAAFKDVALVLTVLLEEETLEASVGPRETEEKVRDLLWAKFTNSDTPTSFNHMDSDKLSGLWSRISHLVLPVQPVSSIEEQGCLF
Chain of Pro-neuregulin-1, membrane-bound isoform (Homo sapiens) (Q02297 whole entry, looked up, the tested form may be a part, canonical isoform): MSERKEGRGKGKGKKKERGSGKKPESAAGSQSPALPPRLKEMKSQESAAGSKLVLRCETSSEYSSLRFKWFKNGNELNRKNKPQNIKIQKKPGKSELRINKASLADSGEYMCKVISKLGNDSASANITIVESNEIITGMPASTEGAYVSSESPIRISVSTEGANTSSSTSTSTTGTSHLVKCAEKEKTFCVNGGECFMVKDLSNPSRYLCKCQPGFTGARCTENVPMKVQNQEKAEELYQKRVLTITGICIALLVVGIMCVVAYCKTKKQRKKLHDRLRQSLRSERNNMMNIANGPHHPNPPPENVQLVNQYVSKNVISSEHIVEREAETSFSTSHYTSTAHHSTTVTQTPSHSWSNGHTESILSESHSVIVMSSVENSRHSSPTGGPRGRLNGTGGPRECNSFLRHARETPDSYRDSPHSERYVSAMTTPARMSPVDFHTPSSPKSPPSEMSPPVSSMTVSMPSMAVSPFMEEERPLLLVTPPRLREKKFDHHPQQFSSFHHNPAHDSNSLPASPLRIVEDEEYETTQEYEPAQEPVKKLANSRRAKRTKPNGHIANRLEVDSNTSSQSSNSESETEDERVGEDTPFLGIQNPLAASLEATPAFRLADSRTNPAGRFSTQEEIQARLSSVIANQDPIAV

SMILES	composite z-score [1]	composite z-score [2]	composite z-score [3]	composite z-score [4]	composite z-score [5]	composite z-score [6]	composite z-score [7]	z-score [8]	composite z-score [9]	composite z-score [10]	composite z-score [11]	z-score [12]	z-score [13]	z-score [14]	composite z-score [15]	z-score [16]	composite z-score [17]	composite z-score [18]	composite z-score [19]	composite z-score [20]
COc1ccc(C(=O)Nc2ccc(CN3C(=O)[C@]4(O[C@H](CCO)[C@@H]([Si](C)(C)c5ccc(OC)cc5)[C@@H]4C)c4ccccc43)cc2)cc1	-0.329	0.0876	-0.087	0.245	0.561	0.77	0.836	-4.05 (inactive)	0.305	0.432	1.47	-0.0534 (inactive)	-12.2 (active)	1.62 (inactive)	2.17	-0.324 (inactive)	0.0412	0.827	1.13	-0.183
C=CCN1C(=O)[C@@]2(CC=C)N=C(c3ccc(OCCCO)cc3)O[C@H]2c2ccccc21	0.529	0.194	0.0606	-0.0534	1.38	1.3	1.37	-2.47 (inactive)	0.835	-0.318	1.54	-3.69 (inactive)	-4.72 (inactive)	0.764 (inactive)	3.6	1.47 (inactive)	0.357	1.33	0.874	0.297
CCCCCN1CC=CC23O[C@@H]4/C=C\CCC(C)OC(=O)C4[C@H]2C(=O)N(C(C)CO)[C@@H]3C1=O (stereo not given in full)	-0.411	-1.14	-0.164	-0.043	-0.602	0.946	0.38	-1.32 (inactive)	-0.258	-0.268	1.09	0.255 (inactive)	0.117 (inactive)	-0.562 (inactive)	2.37	0.123 (inactive)	-0.238	0.0805	0.385	-0.168
CC(C)NC(=O)[C@@]1(C)c2ccccc2C(=O)N(Cc2cc(C(F)(F)F)cc(C(F)(F)F)c2)[C@H]1c1ccc(CO)cc1	0.43	-1.42	-0.128	-0.477	-0.753	0.353	1.27	-1.38 (inactive)	-0.213	-0.374	1.4	0.49 (inactive)	0.155 (inactive)	-0.0902 (inactive)	3	-0.0192 (inactive)	-0.239	-0.729	-0.301	-0.295
COc1ccc(CCNC(=O)[C@@]2(Sc3ccc(C)cc3)CC(=O)N(C(C)C)[C@@H]2c2ccc(CO)cc2I)cc1	-0.0354	-0.566	0.0376	-0.341	-0.83	-0.387	0.31	-0.132 (inactive)	0.238	-0.511	0.163	-0.971 (inactive)	-0.693 (inactive)	0.706 (inactive)	0.468	-0.236 (inactive)	-0.183	-0.778	-0.343	-0.189
CO[C@H]1O[C@H](CO)[C@@H](OC(=O)Nc2ccc(Oc3ccccc3)cc2)[C@H](OC(=O)Nc2ccc3c(c2)OCO3)[C@H]1OC(=O)Nc1ccc2c(c1)OCO2	0.522	1.24	0.178	1.21	1.5	1.69	1.15	5.22 (inactive)	0.968	0.241	1.53	1.57 (inactive)	1.02 (inactive)	2.07 (inactive)	2.42	2 (inactive)	0.25	0.39	1.02	0.166
CCCc1cc2c(n1Cc1cc(F)cc(F)c1)C(C)C1CN(C(=O)c3ccccc3)C(C)(C(=O)OC)C21 (stereo not given)	1.25	1.77	0.256	0.426	1.71	1.62	1.18	0.0046 (inactive)	1.58	0.441	0.497	0.149 (inactive)	0.744 (inactive)	0.734 (inactive)	3.11	-0.738 (inactive)	1.02	-0.266	1.03	0.249
CC(C)NC(=O)[C@@H]1c2ccccc2C(=O)N(C2Cc3ccccc3C2)[C@H]1c1ccc(CO)cc1	0.351	0.329	-0.0234	0.0799	0.526	0.634	0.998	-0.943 (inactive)	0.148	-0.131	1.03	-0.14 (inactive)	-0.0232 (inactive)	-0.377 (inactive)	2.33	1.28 (inactive)	-0.0491	0.0941	0.436	-0.126
Cc1ccc(S[C@]2(C(=O)NCCCN(C)C)CC(=O)N(Cc3cc(C(F)(F)F)cc(C(F)(F)F)c3)[C@@H]2c2ccc(CO)cc2)cc1	-0.16	-0.594	-0.159	-0.145	-1.28	0.494	-0.624	0.318 (inactive)	-0.482	-0.0645	0.383	-1.15 (inactive)	-0.79 (inactive)	-0.497 (inactive)	0.923	-0.356 (inactive)	-0.0478	-0.768	-1.5	-0.113
COCCOC(=O)N1C(=O)[C@@]2(c3cc(C#CCNC(N)=O)ccc31)[C@H](C(=O)Nc1nc3ccccc3s1)[C@H]1C(=O)O[C@H](c3ccccc3)[C@H](c3ccccc3)N1[C@@H]2c1ccc(OCCO)cc1	1.02	0.103	0.0346	1.05	0.486	0.357	0.331	6.33 (inactive)	0.84	-0.226	1.55	1.18 (inactive)	0.409 (inactive)	2.79 (inactive)	1.61	-0.333 (inactive)	0.711	0.88	1.06	-0.0354
